Data on 10 compounds can be found in PubChem BioAssay AID1845 (The Scripps Research Institute Molecular Screening Center, 2009).

About 490 (0.17%) of roughly 290,000 compounds were called active. No stated cut-off is given here; in the data, active means inhibition above about 37%; inactive means the rest. The entries come from a sample that favours actives as a whole.

The nature of the experiment: DNA intercalator displacement agents – biochemical, FID fluorescence, artefact control for HCV NS3 helicase inhibitor project, primary screen (AID 1845).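 Further: 0% = vehicle and 100% = reference compound; higher means more ethidium bromide displaced from hairpin DNA.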 The following applies: DNA fluorescent intercalator displacement, at 7.9 µM, hits give high values.
Usually inhibition stands for the drop in the measured response relative to a control, in per cent. In the case of `O=C(Cc1ccc(Cl)cc1)NCCN1CCN(C(=O)Cc2ccc(Cl)cc2)CC1`, the inhibition is -26% (inactive).

`Cn1c(O)c(C(=Nc2ccc(F)cc2)c2ccccc2)c(=O)n(C)c1=O`: the inhibition is 1.2% (inactive). In the case of `COc1cccc(-c2nc3ccc(N4CCN(C)CC4)cc3[nH]2)c1` it was 40.7% (active); in that of `c1ccc(C2NCc3ccccc3-n3cccc32)cc1` (stereo not given), 9.21% (inactive); in that of `CCOC(=O)C1(Cc2ccc(Cl)cc2)CCN(C(C)CCn2cccn2)CC1` (stereo not given), 37.1% (active). Consider `Cc1nc2ccc(N3CCN(C)CC3)cc2nc1C`, for which the inhibition was 7.94% (inactive). To `CCOC(=O)C1(CCc2ccccc2)CCN(Cc2ccco2)CC1` belongs 5.09% (inactive); to `O=C(C1CC(=O)N(C2CCCC2)C1)N1CCC2(CC1)OCCO2` (stereo not given), -1.99% (inactive). In the case of `CN1CCN(c2cc(N3CCNCC3)ccc2[N+](=O)[O-])CC1` it was 14.7% (inactive); in that of `Cn1c(C(=O)N2CCC(C(=O)N3CCC4(CC3)OCCO4)CC2)cc2sccc21`, -30.4% (inactive).
